Experimental data from PubChem BioAssay (NCI).
This is part of a sample that, as a whole, favours compounds with a hit. Of some 83,000 tested, about 20% had one in any assay.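 For each line, cells grew in 96-well plates with the test compound present at a single concentration for 48 hours.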 Unmarked numbers belong to inactive results. Active and inactive are the calls of the source. Rule for the calls: active = growth percent below 10; inactive = the rest.

Columns and labels:
Assay in all cases: NCI-60 one-dose screen, 48 h (100 = growth as untreated, 0 = no growth, -100 = all killed)
Details in all cases: 10 µM unless noted
[1] = tested on: NCI-H23 lung
[2] = tested on: NCI-H322M lung
[3] = tested on: HOP-62 NSCLC
[4] = tested on: NCI-H460 lung
[5] = tested on: HOP-92 NSCLC
[6] = tested on: 786-0 renal
[7] = tested on: COLO 205 colon
[8] = tested on: DU-145 prostate
[9] = tested on: K-562 leukemia
[10] = tested on: MALME-3M melanoma
[11] = tested on: MDA-MB-231 breast
[12] = tested on: RXF 393 renal
[13] = tested on: SF-268 CNS
[14] = tested on: SF-295 CNS
[15] = tested on: SF-539 CNS
[16] = tested on: UACC-257 melanoma
[17] = tested on: M14 melanoma
[18] = tested on: HCT-15 colon
[19] = tested on: A549/ATCC NSCLC
[20] = tested on: NCI-H522 lung

In the case of `CN(C)/C=C1\SC(=Nc2ccc(Cl)cc2)NC1=O`, the growth [1] is reported as 103%, the growth [2] is reported as 108% and the growth [3] is reported as 114%. The growth [4] was 102%, the growth [5] was 102% and the growth [6] was 99.8%. It also gave a growth [7] of 119%, a growth [8] of 108% and a growth [9] of 101%. The growth [10] was 103%, the growth [11] was 92.7% and the growth [12] was 100%. It also gave a growth [13] of 101%, a growth [14] of 101% and a growth [15] of 96%. It also gave a growth [16] of 101%, a growth [17] of 109% and a growth [18] of 103%.
For `COc1ccc(-c2cn3c(C(=O)Nc4ccccc4Cl)c(-c4ccccc4)c4c3n2CCCC4)cc1`, the growth [1] was 86.8%, the growth [2] was 102% and the growth [3] was 88.1%. For the same compound, the growth [4] was 75.2%, the growth [5] was 64.3% and the growth [19] was 85.3%. The growth [6] was 90.8%, the growth [7] was 77.2% and the growth [8] was 86.2%. For the same compound, the growth [9] was 49.8%, the growth [11] was 87.3% and the growth [12] was 109%. It also gave a growth [13] of 93.1%, a growth [14] of 54.7% and a growth [15] of 87%. The growth [16] was 91.3%, the growth [17] was 73.6% and the growth [18] was 60.8%.
`COc1ccc(-c2cn[nH]c2-c2cc(OC)c(OC)c(OC)c2)cc1OCc1ccccc1` was tested, and the growth [1] was 33.2%, the growth [2] was 49.1% and the growth [3] was 27.7%. For the same compound, the growth [4] was 12.2%, the growth [5] was 31.4% and the growth [19] was 37.7%. The growth [6] was 21.5%, the growth [7] was 104% and the growth [8] was 65.2%. For the same compound, the growth [10] was 36.6%, the growth [11] was 46.1% and the growth [13] was 27%. The growth [14] was -1.63% (active), the growth [15] was -19.8% (active) and the growth [16] was 47.6%. For the same compound, the growth [17] was 10.7% and the growth [18] was 23.7%.
With `O=C(c1ccccc1)N(C(=S)NCCc1ccc(Cl)cc1)c1ccccc1` the growth [1] was 95.5%, the growth [2] was 103% and the growth [3] was 103%. For the same compound, the growth [4] was 107%, the growth [5] was 75.2% and the growth [19] was 97.2%. The growth [6] was 92.4%, the growth [7] was 139% and the growth [8] was 79.7%. For the same compound, the growth [9] was 58.1%, the growth [11] was 112% and the growth [13] was 96.2%. For the same compound, the growth [14] was 113%, the growth [15] was 104% and the growth [16] was 95.8%. For the same compound, the growth [17] was 101% and the growth [18] was 86.2%.
In the case of `CC(C)CCOc1ccc(-c2n[nH]c(C(F)(F)F)c2-c2cncc(C#N)c2)c(O)c1`, the growth [1] is reported as -0.157% (active), the growth [2] is reported as 12.4% and the growth [3] is reported as 5.79% (active). The growth [4] was 3.48% (active), the growth [5] was -27.9% (active) and the growth [19] was 10.4%. The growth [6] was 17.1%, the growth [7] was 49% and the growth [8] was 18%. The growth [10] was -0.801% (active), the growth [11] was 1.43% (active) and the growth [13] was 21.9%. For the same compound, the growth [14] was 0.826% (active), the growth [15] was 25.2% and the growth [16] was -14% (active). For the same compound, the growth [17] was 22.5% and the growth [18] was 12%.
In the case of `CN1C(=O)N(C)C2(c3ccccc3)OC(=S)NC12c1ccccc1` (stereo not given), the growth [1] is reported as 99.3%, the growth [2] is reported as 92% and the growth [3] is reported as 90.1%. It also gave a growth [4] of 112%, a growth [5] of 101% and a growth [19] of 87.5%. It also gave a growth [6] of 96.2%, a growth [7] of 107% and a growth [8] of 94.4%. The growth [9] was 92.3%, the growth [10] was 97% and the growth [11] was 110%. It also gave a growth [12] of 114%, a growth [13] of 88.9% and a growth [14] of 93.3%. The growth [15] was 92.5%, the growth [16] was 94.7% and the growth [17] was 95.7%. It also gave a growth [18] of 100%.
`COc1cc(C#N)cc2[nH]c(=O)oc12` showed a growth [1] of 104%, a growth [2] of 106% and a growth [3] of 103%. It also gave a growth [4] of 110%, a growth [5] of 95.5% and a growth [19] of 101%. The growth [6] was 98.7%, the growth [7] was 105% and the growth [8] was 99%. It also gave a growth [9] of 123%, a growth [10] of 89.8% and a growth [12] of 128%. It also gave a growth [13] of 100%, a growth [14] of 92.4% and a growth [15] of 101%. The growth [16] was 106%, the growth [17] was 102% and the growth [18] was 95.6%.
Compound `OC(CNC1CCCCC1)Cn1c2ccc(I)cc2c2cc(I)ccc21` (stereo not given) has a growth [1] of 76.6%, a growth [2] of 75.8% and a growth [4] of 70.1%. The growth [5] was -0.53% (active), the growth [20] was 67.5% and the growth [19] was 75%. The growth [6] was 77.7%, the growth [7] was 104% and the growth [8] was 101%. It also gave a growth [9] of 54.4%, a growth [10] of 68.9% and a growth [11] of 56.3%. For the same compound, the growth [12] was 78.3%, the growth [13] was 91.8% and the growth [14] was 47.2%. It also gave a growth [15] of 77.5%, a growth [16] of 84.8% and a growth [17] of 68.7%. The growth [18] was 65.7%.
Compound `CCN1CCN(c2cc(C)c3cc(NC(=O)c4ccc(OC)c(OC)c4)ccc3n2)CC1` has a growth [1] of 58.2%, a growth [2] of 50.7% and a growth [4] of 25.4%. It also gave a growth [5] of 56.4%, a growth [20] of 51.8% and a growth [6] of 49%. The growth [7] was 11.9%, the growth [8] was 34.5% and the growth [9] was 7.23% (active). It also gave a growth [10] of 39.7%, a growth [11] of 47.9% and a growth [12] of 31.1%. For the same compound, the growth [13] was 50.8%, the growth [14] was 32% and the growth [15] was 45.2%. It also gave a growth [16] of 57.9%, a growth [17] of 30.2% and a growth [18] of 30.3%.
In the case of `CC1=C(C(=O)OCC2CCN(C(=O)OC(C)(C)C)CC2)[C@@H](c2cccc(C#N)c2)C2=C(CC(C)(C)CC2=O)N1`, the growth [1] is reported as 53.3%, the growth [2] is reported as 57.1% and the growth [4] is reported as 8.58% (active). It also gave a growth [5] of 79.9%, a growth [20] of 29.6% and a growth [19] of 35.5%. The growth [6] was 41.5%, the growth [7] was 38.6% and the growth [8] was 38.5%. For the same compound, the growth [9] was 25.5%, the growth [10] was 48.5% and the growth [11] was 61.1%. For the same compound, the growth [12] was 71%, the growth [13] was 50.5% and the growth [14] was 27.5%. It also gave a growth [15] of 41.7%, a growth [16] of 61.4% and a growth [17] of 35.7%. The growth [18] was 19.5%.
